Experimental data from PubChem BioAssay (Tox21).
Inconclusive results are not listed. The source made the active and inactive calls. Calls follow the shape of the dose curve; as a rule, active = well fitted curve in the direction sought with a large enough effect in the repeat runs; inconclusive = weak or mixed curves; inactive = no such curve, though single readings can be large; an effect the other way counts as inactive or inconclusive.

Legend:
[1] = qHTS RealTime-Glo MT Cell Viability Assay in HEK293 cells - 0 hour (AID 1224880); also: top concentration of the series differs between compounds; nearly all actives have a fitted effect of over 45% in size
Summary of the method: (§1)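 600 cells/well were plated with the nonlytic NanoLuc/prosubstrate reagent, pre-incubated 5 h, then given 23 nL of compound in DMSO. Incubation at 37 C for 40 h, with luminescence from viable-cell-reduced substrate read repeatedly from 0 h.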

[2] = A CellTox Green Cytotoxicity Assay to monitor cytotoxicity in HEK293 cells - 32 hour (AID 1224881); also: nearly all actives have a fitted effect of over 40% in size
Summary of the method: (§2)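 HEK293 cells, 600/well, were preincubated 5 hours and then exposed to compounds at 37 C for up to 40 hours. A cell-impermeant cyanine dye staining dead-cell DNA was read by fluorescence at 0, 8, 16, 24, 32 and 40 h time points.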

[3] = A CellTox Green Cytotoxicity Assay to monitor cytotoxicity in HepG2 cells - 0 hour (AID 1224882); also: nearly all actives have a fitted effect of over 35% in size; also: potency is read from the fitted curve at half-maximal effect
Summary of the method: (§3)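 HepG2 cells, 600/well, preincubated 5 h with CellTox Green dye, then exposed to Tox21 compounds in DMSO at 37 C for up to 40 h. Dead-cell DNA fluorescence read at the indicated time point.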

[4] = A CellTox Green Cytotoxicity Assay to monitor cytotoxicity in HepG2 cells - 32 hour (AID 1224883); also: nearly all actives have a fitted effect of over 50% in size
Summary of the method: as §3

[5] = A CellTox Green Cytotoxicity Assay to monitor cytotoxicity in HEK293 cells - 8 hour (AID 1224884); also: nearly all actives have a fitted effect of over 35% in size
Summary of the method: as §2

[6] = qHTS RealTime-Glo MT Cell Viability Assay in HepG2 cells - 16 hour (AID 1224885); also: nearly all actives have a fitted effect of over 50% in size
Summary of the method: (§4)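 HepG2 suspension premixed with RealTime-Glo reagents is plated at 600 cells per well and left 5 h at 37 C/5% CO2. Compounds in DMSO then go in, and bioluminescence reflecting viable cell number is recorded over 40 h.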

[7] = qHTS RealTime-Glo MT Cell Viability Assay in HEK293 cells - 24 hour (AID 1224886); also: top concentration of the series differs between compounds; nearly all actives have a fitted effect of over 50% in size
Summary of the method: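 Reads taken at 0, 8, 16, 24, 32 and 40 h from the same wells. HEK293 cells (600/well) carried RealTime-Glo reagents from seeding, with compound added after a 5 h settle at 37 C.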

[8] = qHTS RealTime-Glo MT Cell Viability Assay in HEK293 cells - 8 hour (AID 1224887); also: top concentration of the series differs between compounds; nearly all actives have a fitted effect of over 50% in size
Summary of the method: as §1

[9] = A CellTox Green Cytotoxicity Assay to monitor cytotoxicity in HEK293 cells - 16 hour (AID 1224888); also: nearly all actives have a fitted effect of over 35% in size
Summary of the method: as §2

[10] = qHTS RealTime-Glo MT Cell Viability Assay in HepG2 cells - 0 hour (AID 1224889); also: nearly all actives have a fitted effect of over 50% in size
Summary of the method: as §4

Measured: Potency

C=CC(=O)N1CCOCC1
inactive: all assays above

CCCOCC(C)OCC(C)O (stereo not given)
inactive: all assays above

Nc1nc2c(ncn2CCC(CO)CO)c(=O)[nH]1
inactive: all assays above

NCCNC(=O)c1ccc(Cl)cn1
inactive: all assays above

O=C(O)c1cccc(C(=O)O)n1
inactive: all assays above

COC(=O)CCCC(=O)O
inactive: all assays above

CN(C)N=Nc1ccccc1
inactive: all assays above

C[N+](C)(C)CC[N+]1(C)Cc2c(Cl)c(Cl)c(Cl)c(Cl)c2C1
inactive: all assays above

CC(C)(C)OC(=O)N1C[C@@H](F)C[C@H]1C(=O)O
inactive: all assays above

NC(=O)c1ncn([C@@H]2O[C@H](CO)[C@@H](O)[C@H]2O)c1N
active: [3] 10.7 µM
inactive: all other assays above

CCCCN(CCO)CCO
inactive: all assays above
